Reference: publication PMC12864922, “TDP-43 directly inhibits mRNA accumulation in neurites through modulation of mRNA stability”
Over roughly 9,900 sequences, “r (bound/input frequency ratio)” has its median near 0.7; the highest 2% begin near 6.5. Many of the other results were omitted from the sample, so the highest values are more common in it than they were.

B1: ENSMUSG00000032194.294|Kank2 (ssRNA)
RNA: GGGAGUUCUACAGUCCGACGAUCGCUUCGAUAUCCGCAUGCUAAUGGAUGAGAAACUGGGUUGGCUGGUGGGUAGAUGUCAUGAUGGAGUCUUUGCACGUGUAUGAAACAGAAAACCAAACUUCAGGACAGACAGCUGCUGGUGUCUCUGGAUGCUCACAGCCUAGGGCACAUUUGAAAGGUCGUGCUCUGAGCUGAGCCCUGAGUUCCAGCCUUGUAGCCAGCAAGGGAGUUUAUUUAAGGUUCUGGAAGCAUCAGCUAUGACCCAAAGCACACGCUCCUCAGAAAAGCCCCUGUUUCUGUCCUCUUGCGGUCGCACUAGUGUGGAAUUCUCGGGUGUCAAGG
B2: ENSMUSG00000042529.84|Kcnj12 (ssRNA)
RNA: GGGAGUUCUACAGUCCGACGAUCGCUUCGAUAUCCGCAUGCUACCCCACAAAACACAAGAAAACAUUAACAGGUGGUUCAAUUUUUAAAAUUCCUGGUGUGGGGACAGUUGGAAUUCUACUCAGCGCUGCCAGGCAAGCAGCUGGACGGAGAACCCUGAGGGUUCUCAGAGGUCUGUUUUCUCCCUCACGUGGGCCAGGGCCUUAAGCGAGUUGUCAUGCUUAAGGAUGAAUCAGGCUGCUUGUGACCAUGUUAACGAUUCUAAUAAAGUGUCUGGAUGUCUCUUGGGGGUGGGGCCCACUAGCUCUUGCGGUCGCACUAGUGUGGAAUUCUCGGGUGUCAAGG
B3: ENSMUSG00000061578.34|Ksr2|40:50;139:145;150:154 (ssRNA)
RNA: GGGAGUUCUACAGUCCGACGAUCGCUUCGAUAUCCGCAUGCUACCACUCAACUAGGACCAAACUGGGCCAGAGAGGGUCCCAACACACCACACAAGGAGCCACAGACUGAGCACACCACCUCGGACUGUGGAGACCAAGACACAUGCCCAGUGGGCAGACUCAGACUCACACGCUGGACCACACACACCGCAACACACUACACAUGGACAGGGCCAACUGCUAUCCUUCUGCCUGGACGAGCCAGCUGUGGAGUGUCCCAGCUGUGCUAUCCUGGAACACAGAACCAGGAUGGAACCAGAAACCUCUUGCGGUCGCACUAGUGUGGAAUUCUCGGGUGUCAAGG
B4: ENSMUSG00000061578.47|Ksr2|61:67;72:76 (ssRNA)
RNA: GGGAGUUCUACAGUCCGACGAUCGCUUCGAUAUCCGCAUGCUACGGACUGUGGAGACCAAGACACAUGCCCAGUGGGCAGACUCAGACUCACACGCUGGACCACACACACCGCAACACACUACACAUGGACAGGGCCAACUGCUAUCCUUCUGCCUGGACGAGCCAGCUGUGGAGUGUCCCAGCUGUGCUAUCCUGGAACACAGAACCAGGAUGGAACCAGAAACAAUACACCUGCUCCGUUGUCAAGGCUUCUAGGCCAAGGUCAGGGUAGGGAGGUGGGGUGGGUUAAACUUGCAAACAUCCUCUUGCGGUCGCACUAGUGUGGAAUUCUCGGGUGUCAAGG
B5: ENSMUSG00000035202.92|Lars2 (ssRNA)
RNA: GGGAGUUCUACAGUCCGACGAUCGCUUCGAUAUCCGCAUGCUAUUUUACCCUACUGAUGAUGUGUUGUUGCCAUGGUAAUCCUGCUCAGUACGAGAGGAACCGCAGCUAGCUUGUGUCUCCAGUGUCUUUUACCAUCACAGGCCCUGGCUCUGUGCUACCUCCCUAGAAUACCUGUGGUUCAUCACCUUCAGCUCACACUCCAUUCAGACAAUGCUCACUUAGGCCUACAAGCAAGGGAGAGGCUUAAGCACAAGGUCUUUAAGCUUGAUACUGUGCCUGGUCUCAAUGCCUAGAAAUUCCAACUCUUGCGGUCGCACUAGUGUGGAAUUCUCGGGUGUCAAGG
B6: ENSMUSG00000004113.188|Cacna1b (ssRNA)
RNA: GGGAGUUCUACAGUCCGACGAUCGCUUCGAUAUCCGCAUGCUAGCAAUGUUCCUGUAUGUUUCUACCCUGCCUGGGAUGUCCCCAAUGACCCUGGCUCCUCUGCUCAACCAAGUGCCUGAUCUCUGGCUCUGAGCAUCGUGGAUGAGGUACGGCCUCAGGAAGCAUCGGGUGGAUUGGGUGGGAGCUGCUCAGAGCAGCACGGGGGCUUGUGUCUUAGGGACAUUGACAGUGUCCAUCAGCAUGUCAGAGAAGCAGCUGUAGUGCCCGUGUUUCUCCCUGAGUCAUGGGUUCUGAAGAAGCCACUCUUGCGGUCGCACUAGUGUGGAAUUCUCGGGUGUCAAGG
B7: ENSMUSG00000058297.298|Spock2 (ssRNA)
RNA: GGGAGUUCUACAGUCCGACGAUCGCUUCGAUAUCCGCAUGCUAAGAGAAUACCCGAGGGCCACCCUGAUGCCCAGGAAGAGUGAGGGCAGCCCCCUGUGUGGUGGAAGAGGCUGGGCAGCUAGCUACUGGGGACCUUGUGCUGAGGCUUCCAGGACAAAGCCCCAGUCUGGCUCUCCCCCAGCCUCUCAGGGGCACUGGCUGGUCACAUCCACUGAGUAUUGAUCGGUUGGACUUUAGGGAAGAGCCUCCUCCUUCCCAUUCCUUUCUGCCACCCUGGAAUGGCCACCUUAAUCGUCAUCUCCCUCUUGCGGUCGCACUAGUGUGGAAUUCUCGGGUGUCAAGG
B8: ENSMUSG00000061578.129|Ksr2 (ssRNA)
RNA: GGGAGUUCUACAGUCCGACGAUCGCUUCGAUAUCCGCAUGCUAGGUGUGACCUUUACCAGUUCACCAUCAUUCAUGGCUUCCCCCAAAGUCCCGAGUCCUGAGAACCGGGGCUGUGGCAAGAGAGUUCUGGUGUGUUCUCUCUGUGGGGCUAGCAAUGCCGGGGUUAAGUUCUCCCUCGGUGAUGGAGACGGUCCUGGGUAUGCAUGAUGGGUUACAUGGGUGUGUGUGUGUGUGUAACUGUUUACAAUGGUCUCCCUGCCUCUCACGGGCUGUGUUCCAGGAGAAUGCACAUAGAGAGGUUCCUCUUGCGGUCGCACUAGUGUGGAAUUCUCGGGUGUCAAGG
B9: ENSMUSG00000061578.131|Ksr2 (ssRNA)
RNA: GGGAGUUCUACAGUCCGACGAUCGCUUCGAUAUCCGCAUGCUAACCAGUUCACCAUCAUUCAUGGCUUCCCCCAAAGUCCCGAGUCCUGAGAACCGGGGCUGUGGCAAGAGAGUUCUGGUGUGUUCUCUCUGUGGGGCUAGCAAUGCCGGGGUUAAGUUCUCCCUCGGUGAUGGAGACGGUCCUGGGUAUGCAUGAUGGGUUACAUGGGUGUGUGUGUGUGUGUAACUGUUUACAAUGGUCUCCCUGCCUCUCACGGGCUGUGUUCCAGGAGAAUGCACAUAGAGAGGUUCUGUGGUCUCUGCCUCUUGCGGUCGCACUAGUGUGGAAUUCUCGGGUGUCAAGG
B10: ENSMUSG00000058297.297|Spock2 (ssRNA)
RNA: GGGAGUUCUACAGUCCGACGAUCGCUUCGAUAUCCGCAUGCUAUGAGAGAGAGAAUACCCGAGGGCCACCCUGAUGCCCAGGAAGAGUGAGGGCAGCCCCCUGUGUGGUGGAAGAGGCUGGGCAGCUAGCUACUGGGGACCUUGUGCUGAGGCUUCCAGGACAAAGCCCCAGUCUGGCUCUCCCCCAGCCUCUCAGGGGCACUGGCUGGUCACAUCCACUGAGUAUUGAUCGGUUGGACUUUAGGGAAGAGCCUCCUCCUUCCCAUUCCUUUCUGCCACCCUGGAAUGGCCACCUUAAUCGUCCUCUUGCGGUCGCACUAGUGUGGAAUUCUCGGGUGUCAAGG
B11: ENSMUSG00000058297.285|Spock2 (ssRNA)
RNA: GGGAGUUCUACAGUCCGACGAUCGCUUCGAUAUCCGCAUGCUAUGUGUGUGUGUGAGAGAGAGAGAGAGAGAGAGAGAGAGAGAGAGAGAGAAAGAGAGAGAGAAUGAGAGAGAAUGAGAGAGAGAAUACCCGAGGGCCACCCUGAUGCCCAGGAAGAGUGAGGGCAGCCCCCUGUGUGGUGGAAGAGGCUGGGCAGCUAGCUACUGGGGACCUUGUGCUGAGGCUUCCAGGACAAAGCCCCAGUCUGGCUCUCCCCCAGCCUCUCAGGGGCACUGGCUGGUCACAUCCACUGAGUAUUGAUCCUCUUGCGGUCGCACUAGUGUGGAAUUCUCGGGUGUCAAGG
B12: ENSMUSG00000061578.130|Ksr2 (ssRNA)
RNA: GGGAGUUCUACAGUCCGACGAUCGCUUCGAUAUCCGCAUGCUAACCUUUACCAGUUCACCAUCAUUCAUGGCUUCCCCCAAAGUCCCGAGUCCUGAGAACCGGGGCUGUGGCAAGAGAGUUCUGGUGUGUUCUCUCUGUGGGGCUAGCAAUGCCGGGGUUAAGUUCUCCCUCGGUGAUGGAGACGGUCCUGGGUAUGCAUGAUGGGUUACAUGGGUGUGUGUGUGUGUGUAACUGUUUACAAUGGUCUCCCUGCCUCUCACGGGCUGUGUUCCAGGAGAAUGCACAUAGAGAGGUUCUGUGGUCUCUUGCGGUCGCACUAGUGUGGAAUUCUCGGGUGUCAAGG
B13: ENSMUSG00000058297.286|Spock2 (ssRNA)
RNA: GGGAGUUCUACAGUCCGACGAUCGCUUCGAUAUCCGCAUGCUAUGUGUGAGAGAGAGAGAGAGAGAGAGAGAGAGAGAGAGAGAGAAAGAGAGAGAGAAUGAGAGAGAAUGAGAGAGAGAAUACCCGAGGGCCACCCUGAUGCCCAGGAAGAGUGAGGGCAGCCCCCUGUGUGGUGGAAGAGGCUGGGCAGCUAGCUACUGGGGACCUUGUGCUGAGGCUUCCAGGACAAAGCCCCAGUCUGGCUCUCCCCCAGCCUCUCAGGGGCACUGGCUGGUCACAUCCACUGAGUAUUGAUCGGUUGGCUCUUGCGGUCGCACUAGUGUGGAAUUCUCGGGUGUCAAGG
B14: ENSMUSG00000058297.291|Spock2 (ssRNA)
RNA: GGGAGUUCUACAGUCCGACGAUCGCUUCGAUAUCCGCAUGCUAAGAGAGAGAGAGAAAGAGAGAGAGAAUGAGAGAGAAUGAGAGAGAGAAUACCCGAGGGCCACCCUGAUGCCCAGGAAGAGUGAGGGCAGCCCCCUGUGUGGUGGAAGAGGCUGGGCAGCUAGCUACUGGGGACCUUGUGCUGAGGCUUCCAGGACAAAGCCCCAGUCUGGCUCUCCCCCAGCCUCUCAGGGGCACUGGCUGGUCACAUCCACUGAGUAUUGAUCGGUUGGACUUUAGGGAAGAGCCUCCUCCUUCCCAUUCUCUUGCGGUCGCACUAGUGUGGAAUUCUCGGGUGUCAAGG
B15: ENSMUSG00000058297.288|Spock2 (ssRNA)
RNA: GGGAGUUCUACAGUCCGACGAUCGCUUCGAUAUCCGCAUGCUAAGAGAGAGAGAGAGAGAGAGAGAGAGAGAGAAAGAGAGAGAGAAUGAGAGAGAAUGAGAGAGAGAAUACCCGAGGGCCACCCUGAUGCCCAGGAAGAGUGAGGGCAGCCCCCUGUGUGGUGGAAGAGGCUGGGCAGCUAGCUACUGGGGACCUUGUGCUGAGGCUUCCAGGACAAAGCCCCAGUCUGGCUCUCCCCCAGCCUCUCAGGGGCACUGGCUGGUCACAUCCACUGAGUAUUGAUCGGUUGGACUUUAGGGAAGCUCUUGCGGUCGCACUAGUGUGGAAUUCUCGGGUGUCAAGG

These binders were tested against TDP-43 (Homo sapiens, UniProt Q13148 1-414) (assay: RNA Bind-n-Seq with designed 260-mer pool; 25 mM Tris-HCl, 150 mM KCl, 3 mM MgCl2, BSA (printed 500 mg/mL), 20 units/mL SUPERase IN; pH not stated; 500 nM RNA pool, 1 h, 4 C; TDP-43 5, 50, 500 nM; high values mean tight binding). Details: protein: recombinant; tags: SBP (GST cleaved off with PreScission; pGEX-GST-SBP).
Sequence of TDP-43 (Q13148 whole entry): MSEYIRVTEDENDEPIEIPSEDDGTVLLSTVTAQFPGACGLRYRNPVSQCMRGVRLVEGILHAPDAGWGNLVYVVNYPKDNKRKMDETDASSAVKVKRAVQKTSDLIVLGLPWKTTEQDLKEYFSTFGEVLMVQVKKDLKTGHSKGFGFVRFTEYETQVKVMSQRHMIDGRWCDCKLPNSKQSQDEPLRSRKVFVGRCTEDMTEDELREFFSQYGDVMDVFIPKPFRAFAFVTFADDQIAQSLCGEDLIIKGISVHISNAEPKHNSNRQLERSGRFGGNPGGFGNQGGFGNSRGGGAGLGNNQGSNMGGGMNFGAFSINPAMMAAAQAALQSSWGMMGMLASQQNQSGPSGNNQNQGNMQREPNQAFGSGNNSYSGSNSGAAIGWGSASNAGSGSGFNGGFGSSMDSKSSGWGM
Method in brief: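 An in vitro-transcribed pool of 260-nt 3′ UTR oligos (500 nM) was incubated for 1 h at 4 °C with recombinant SBP-tagged TDP-43 at 5, 50 or 500 nM held on streptavidin beads. The buffer contained 25 mM Tris-HCl, 150 mM KCl, 3 mM MgCl2, BSA and SUPERase IN. Biotin-eluted bound RNA was sequenced, and binding, R, is each oligo's normalized read abundance in the bound sample over that in input.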

Binder	binding signal
B1	0.914 R (bound/input frequency ratio)
B2	1.71 R (bound/input frequency ratio)
B3	1.07 R (bound/input frequency ratio)
B4	0.292 R (bound/input frequency ratio)
B5	0.689 R (bound/input frequency ratio)
B6	0.976 R (bound/input frequency ratio)
B7	3.7 R (bound/input frequency ratio)
B8	4.45 R (bound/input frequency ratio)
B9	3.31 R (bound/input frequency ratio)
B10	4.65 R (bound/input frequency ratio)
B11	7.21 R (bound/input frequency ratio)
B12	6.59 R (bound/input frequency ratio)
B13	6.3 R (bound/input frequency ratio)
B14	8.35 R (bound/input frequency ratio)
B15	7.62 R (bound/input frequency ratio)
